Results filed as inconclusive are left out. A call without a number means that no potency is given here. Activity calls are given as the source filed them. Calls come from the whole dose curve; as a rule, active = well fitted cell-killing curve with a large enough effect in the repeat runs; inconclusive = weak or mixed curves, or effect the other way; inactive = flat fitted curve, though single readings scatter.
Test: cAMP Responsive Elements (CRE) small molecule antagonists, cell-based qHTS assay: qHTS cell viability counter screen (AID 2060913); note: nearly all actives have a fitted effect of over 40% in size
Details: CRE-bla HEK293T viability, CellTiter-Glo luminescence, 5 h; series mostly up to 92.4 µM
In short: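 CRE-bla HEK293T cells (2,000/well, 18 h) given compound plus NKH477 0.25 uM final for 3 h at 37C; viability counter-screen by CellTiter-Glo luminescence in same wells after 30 min.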
In the case of `CC(C)(O)C#CC(C)(C)O`, the Potency is reported as “inactive”.
For `C=Cc1ccccn1`, the Potency was “inactive”.
In the case of `COC(=O)c1cc(C(=O)OC)cc(S(=O)(=O)O)c1`, the Potency is reported as “inactive”.
For `Cc1cc(C)nc(NS(=O)(=O)c2ccc(N)cc2)n1`, the Potency was “inactive”.
For `OCCc1ccccn1`, the Potency was “inactive”.
With `CCCCCC1CCCC(=O)O1` (stereo not given) the Potency was “inactive”.
With `CC1=CCC(O)(C(C)C)CC1` (stereo not given) the Potency was “inactive”.
In the case of `CC/C=C(\C)C=O`, the Potency is reported as “inactive”.
For `COc1ccc(OC)c(N=Nc2c(O)ccc3ccccc23)c1`, the Potency was “inactive”.
For `O=C(O)c1ccc[n+]([O-])c1`, the Potency was “inactive”.
For `C/C(=C1\CCOC(=O)S1)N(C=O)Cc1cnc(C)nc1N`, the Potency was “inactive”.
With `N[C@H]1C(O)O[C@H](CO)[C@H](O)[C@@H]1O` (stereo not given in full) the Potency was “inactive”.
With `O=C1c2ccccc2C(=O)c2cc(O)ccc21` the Potency was “inactive”.
In the case of `OCCN1CCN(CCO)CC1`, the Potency is reported as “inactive”.
For `CCn1cc(C(=O)O)c(=O)c2cnc(N3CCNCC3)nc21`, the Potency was “inactive”.
For `CC(C)(C)C1CCCCC1=O` (stereo not given), the Potency was “inactive”.
In the case of `Cc1ccc(C)c(O)c1C`, the Potency is reported as “inactive”.
For `N[C@H]1C(O)O[C@H](CO)[C@@H](O)[C@@H]1O` (stereo not given in full), the Potency was “inactive”.
With `CSC(=O)c1cccc2nnsc12` the Potency was “inactive”.
With `CC(C)CCCCOC(=O)c1ccccc1C(=O)OCCCCC(C)C` the Potency was “inactive”.
With `O=C(Oc1ccccc1C(=O)O)c1ccccc1O` the Potency was “inactive”.
For `Clc1ccccc1C(c1ccccc1)(c1ccccc1)n1ccnc1`, the Potency was “inactive”.
With `CC(=O)NNC(C)=O` the Potency was “inactive”.
In the case of `CC(C)=CCC[C@@](C)(O)[C@H]1CC=C(C)CC1`, the Potency is reported as “inactive”.
For `CCCCCC(C)=O`, the Potency was “inactive”.
For `CCCCCCCC/C=C\CCCCCCCCO`, the Potency was “inactive”.
With `CCN(CC)CCNC(=O)COc1ccc(Cl)cc1` the Potency was “inactive”.
With `O=S(=O)(O)CCN1CCN(CCO)CC1` the Potency was “inactive”.
For `NS(=O)(=O)c1cc(-c2nn[nH]n2)c(NCc2cccs2)cc1Cl`, the Potency was “inactive”.
With `CCC(CO)(CO)[N+](=O)[O-]` the Potency was “inactive”.
In the case of `CC1(C)C(=O)N(Cl)C(=O)N1Cl`, the Potency is reported as “inactive”.
In the case of `C=C1C[C@@]23CC[C@H]4[C@@](C)(CCC[C@@]4(C)C(=O)O[C@@H]4O[C@H](CO)[C@@H](O)[C@H](O)[C@H]4O)[C@@H]2CC[C@]1(O[C@@H]1O[C@H](CO)[C@@H](O)[C@H](O[C@@H]2O[C@H](CO)[C@@H](O)[C@H](O)[C@H]2O)[C@H]1O[C@@H]1O[C@H](CO)[C@@H](O)[C@H](O)[C@H]1O)C3`, the Potency is reported as “inactive”.
For `C=C(C)C(=O)OCCOCCOCCOC(=O)C(=C)C`, the Potency was “inactive”.
With `CCOC(=O)c1ccccc1O` the Potency was “inactive”.
In the case of `O=c1cc[nH]c(=O)[nH]1`, the Potency is reported as “inactive”.
For `O=C(NOCC1CC1)c1ccc(F)c(F)c1Nc1ccc(I)cc1Cl`, the Potency was “inactive”.
With `OC1(c2ccc(Cl)cc2)CCNCC1` the Potency was “inactive”.
With `CCCCCCCCCCCC(C)=O` the Potency was “inactive”.
For `Cc1cc(C(C#N)c2ccc(Cl)cc2)c(Cl)cc1NC(=O)c1cc(I)cc(I)c1O` (stereo not given), the Potency was “inactive”.
With `O=S(=O)(O)c1ccccc1/C=C/c1ccc(-c2ccc(/C=C/c3ccccc3S(=O)(=O)O)cc2)cc1` the Potency was “inactive”.

Test: cAMP Responsive Elements (CRE) small molecule agonists, cell-based qHTS assay: qHTS cell viability counter screen (AID 2060914);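 note: viability read after 3 h of compound exposure; nearly all actives have a fitted effect of over 50% in size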
Details: CRE-bla HEK293T viability, CellTiter-Glo luminescence, 5 h; series mostly up to 92.4 µM
In short: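 Cells are seeded and incubated 18 h, treated with compounds in DMSO for 3 h, read for the bla reporter, then given CellTiter-Glo; luminescence is measured after 30 min at room temperature.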
In the case of `CC(C)(O)C#CC(C)(C)O`, the Potency is reported as “inactive”.
With `C=Cc1ccccn1` the Potency was “inactive”.
In the case of `COC(=O)c1cc(C(=O)OC)cc(S(=O)(=O)O)c1`, the Potency is reported as “inactive”.
With `Cc1cc(C)nc(NS(=O)(=O)c2ccc(N)cc2)n1` the Potency was “inactive”.
With `OCCc1ccccn1` the Potency was “inactive”.
For `CCCCCC1CCCC(=O)O1` (stereo not given), the Potency was “inactive”.
For `CC1=CCC(O)(C(C)C)CC1` (stereo not given), the Potency was “inactive”.
With `CC/C=C(\C)C=O` the Potency was “inactive”.
With `COc1ccc(OC)c(N=Nc2c(O)ccc3ccccc23)c1` the Potency was “inactive”.
For `O=C(O)c1ccc[n+]([O-])c1`, the Potency was “inactive”.
For `C/C(=C1\CCOC(=O)S1)N(C=O)Cc1cnc(C)nc1N`, the Potency was “inactive”.
With `N[C@H]1C(O)O[C@H](CO)[C@H](O)[C@@H]1O` (stereo not given in full) the Potency was “inactive”.
In the case of `O=C1c2ccccc2C(=O)c2cc(O)ccc21`, the Potency is reported as “inactive”.
For `OCCN1CCN(CCO)CC1`, the Potency was “inactive”.
For `CCn1cc(C(=O)O)c(=O)c2cnc(N3CCNCC3)nc21`, the Potency was “inactive”.
For `CC(C)(C)C1CCCCC1=O` (stereo not given), the Potency was “inactive”.
With `Cc1ccc(C)c(O)c1C` the Potency was “inactive”.
With `N[C@H]1C(O)O[C@H](CO)[C@@H](O)[C@@H]1O` (stereo not given in full) the Potency was “inactive”.
In the case of `CSC(=O)c1cccc2nnsc12`, the Potency is reported as “inactive”.
For `CC(C)CCCCOC(=O)c1ccccc1C(=O)OCCCCC(C)C`, the Potency was “inactive”.
With `O=C(Oc1ccccc1C(=O)O)c1ccccc1O` the Potency was “inactive”.
In the case of `Clc1ccccc1C(c1ccccc1)(c1ccccc1)n1ccnc1`, the Potency is reported as “inactive”.
In the case of `CC(=O)NNC(C)=O`, the Potency is reported as “inactive”.
For `CC(C)=CCC[C@@](C)(O)[C@H]1CC=C(C)CC1`, the Potency was “inactive”.
With `CCCCCC(C)=O` the Potency was “inactive”.
In the case of `CCCCCCCC/C=C\CCCCCCCCO`, the Potency is reported as “inactive”.
With `CCN(CC)CCNC(=O)COc1ccc(Cl)cc1` the Potency was “inactive”.
For `O=S(=O)(O)CCN1CCN(CCO)CC1`, the Potency was “inactive”.
In the case of `NS(=O)(=O)c1cc(-c2nn[nH]n2)c(NCc2cccs2)cc1Cl`, the Potency is reported as “inactive”.
For `CCC(CO)(CO)[N+](=O)[O-]`, the Potency was “inactive”.
For `CC1(C)C(=O)N(Cl)C(=O)N1Cl`, the Potency was “inactive”.
For `C=C1C[C@@]23CC[C@H]4[C@@](C)(CCC[C@@]4(C)C(=O)O[C@@H]4O[C@H](CO)[C@@H](O)[C@H](O)[C@H]4O)[C@@H]2CC[C@]1(O[C@@H]1O[C@H](CO)[C@@H](O)[C@H](O[C@@H]2O[C@H](CO)[C@@H](O)[C@H](O)[C@H]2O)[C@H]1O[C@@H]1O[C@H](CO)[C@@H](O)[C@H](O)[C@H]1O)C3`, the Potency was “inactive”.
In the case of `C=C(C)C(=O)OCCOCCOCCOC(=O)C(=C)C`, the Potency is reported as “inactive”.
For `CCOC(=O)c1ccccc1O`, the Potency was “inactive”.
With `O=c1cc[nH]c(=O)[nH]1` the Potency was “inactive”.
With `O=C(NOCC1CC1)c1ccc(F)c(F)c1Nc1ccc(I)cc1Cl` the Potency was “inactive”.
With `OC1(c2ccc(Cl)cc2)CCNCC1` the Potency was “inactive”.
In the case of `CCCCCCCCCCCC(C)=O`, the Potency is reported as “inactive”.
For `Cc1cc(C(C#N)c2ccc(Cl)cc2)c(Cl)cc1NC(=O)c1cc(I)cc(I)c1O` (stereo not given), the Potency was “inactive”.
For `O=S(=O)(O)c1ccccc1/C=C/c1ccc(-c2ccc(/C=C/c3ccccc3S(=O)(=O)O)cc2)cc1`, the Potency was “inactive”.

From PubChem BioAssay (Tox21)
